Mtb hypoxia inh: inhibitors of hypoxia-regulated fluorescent reporter in Mycobacterium tuberculosis | M. tuberculosis hypoxia-regulated fluorescent reporter, fluorescence | fluorescence inhibition, % (no concentration beside the values) | 300,000 tested, 0.1% active | AID 1159583; in the data active means fluorescence inhibition mostly above about 23%, no sharp cut-off; inactive means mostly below about 17%
PriA SSB inh: blocks PriA binding to SSB C-terminal tail. 430,000 tested, 0.6% active. AID 1272365. AlphaScreen SSBct-PriA binding, biotinylated peptide. inhibition, % at 33 µM; in the data active means inhibition mostly above about 37%, no sharp cut-off; inactive means mostly below about 20%;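 further: plate controls were negative control peptide for no effect and reference peptide for full effect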
ugtP null kill: kills S. aureus RN4220 lacking UgtP. S. aureus RN4220 ugtP deletion, OD600 growth, 16 h. growth inhibition, % (concentration not given with the values). 330,000 tested, 0.54% active; in the data active means growth inhibition above about 68%;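 further: plate controls were untreated wells for no effect and antibiotic for full effect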
Sa RN4220 lethal: kills Staphylococcus aureus RN4220 | S. aureus RN4220 growth, OD600, 16 h | inhibition, % (test concentration not listed) | 330,000 tested, 0.33% active | AID 1259311; in the data active means inhibition above about 85%;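 further: plate controls were untreated cells for no effect and reference antibiotic for full effect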
CCHF vOTU inh: CCHFV vOTU protease inhibition; inhibition, % at 11.5 µM; AID 651958; 370,000 tested, 0.55% active; Pep-AMC fluorescence; in the data active means inhibition above about 30%; further: 0% = vehicle wells with enzyme and 100% = no enzyme wells
* = called active by the depositor; . = no result shown; + = active, no number; ! = not active in a repeat. Compounds with a hit are over-represented: about 1.4% of the library has one in this group of screens.

SMILES	Mtb hypoxia inh	PriA SSB inh	ugtP null kill	Sa RN4220 lethal	CCHF vOTU inh
CN(C)S(=O)(=O)c1ccc(C(=O)NCC2CCN(C(=O)c3ccoc3)CC2)cc1	.	-19	.	.	.
CC(=NNc1ncc(Cl)cc1Cl)c1ccccn1	.	47*	5	1	.
O=C(O)Cc1ccc(O)c2ncccc12	.	87*	.	.	.
O=C(NN=Cc1ccc(-c2cccc(C(F)(F)F)c2)o1)c1ccccc1Br	6	7	90*	11	.
COc1ccc(C)c2sc(N3CCN(C(=O)C4CCCN4S(C)(=O)=O)CC3)nc12 (centres undefined)	.	-17	.	.	.
CC(=O)c1c(C)[nH]c(C(=O)NC2CCSc3ccccc32)c1C (centres undefined)	9	45*	3	3	4
COc1ccc(CCNC(=O)c2ccc(Cl)cc2)cc1	37*	-11	-3	-3	-12
Cc1cc2[nH]c3c(c[n+](C)c4ccccc34)c2cc1C	64*	9	13	20	0
CC(CCc1oc2ccc(Br)cc2c1-c1ccc(C)o1)=NO	6	32	89*	-5	.
O=C(CSc1nnc(-c2ccccn2)n1-c1ccccc1)Nc1ccc2c(c1)OCCO2	.	.	.	.	-6
FC(F)(F)c1ccccc1NC(=S)OC1CCC12CCC(c1ccccc1)CC2 (centres undefined)	.	.	.	.	4
COc1ccccc1-n1cnnc1SCc1csc(-c2ccccc2)n1	-5	3	-2	11	5
O=C(Cc1ccccc1)Nc1ccc(-c2ccc3nnc(-c4ccccn4)n3n2)cc1	.	95*	.	.	.
CCCCCOc1ccc(C=NNC(=O)c2nnn(-c3nonc3N)c2CN2CCCCCC2)cc1	.	-6	12	3	.
COc1ccccc1-c1ccc(N2CCCC(C(=O)Nc3ncccc3C)C2)nn1 (centres undefined)	.	-5	.	.	.
COc1ccc(-c2cn3c(CCC(=O)Nc4ccc5c(c4)OCO5)csc3n2)cc1	.	38*	.	.	.
CC(C)C1Cc2c(sc3ncnc(NN)c23)CO1 (centres undefined)	11	46*	13	1	7
CCOC(=O)C(NC(=O)Nc1ncccn1)(Oc1ccccc1)C(F)(F)F (centres undefined)	.	-7	-2	19	6
O=C1OCCN1C(=O)C1C(c2ccc([N+](=O)[O-])cc2)C(c2cccc(Cl)c2)=NN1c1ccccc1 (centres undefined)	-4	.	-5	-7	.
CCCN1CCCc2cc(CCNC(=O)c3cc(OC)cc(OC)c3)ccc21	.	59	.	.	.
O=C(c1csc2nc(-c3ccccc3)cn12)N1CCN(c2ccccc2)CC1	.	+	.	.	.
Cn1cc(OCc2ccccc2)c(=O)cc1C(=O)NCc1cccs1	.	-14	.	.	.
Oc1ccc(COCc2ccccc2)c2cccnc12	.	84*	-1	9	2
COc1ccc(S(=O)(=O)CC(=O)Nc2nc(-c3ccccn3)cs2)cc1	.	88*	.	.	.
COc1cc(/C=C2\SC(=S)N(NS(=O)(=O)c3ccc(C)cc3)C2=O)ccc1O	12	6	71	86*	17
SMILES	Mtb hypoxia inh	PriA SSB inh	ugtP null kill	Sa RN4220 lethal	CCHF vOTU inh
CN(C)c1cncc(OC2CCN(C(=O)c3ccc(=O)[nH]c3)C2)n1 (centres undefined)	.	-3	.	.	.
N#Cc1c(-c2ccccc2)nc(SCC(=O)N(c2ccccc2)c2ccccc2)[nH]c1=O	-3	-16	1	9	14
CSc1ccccc1C(=O)NCCn1ccnc1-c1ncccn1	.	97*	.	.	.
Cc1ccc(CNC(=O)CSc2nc3ccsc3c(=O)n2NC(=O)c2ccccc2)cc1	-2	-17	-5	-3	7
Cc1cccc(CC(=O)Nc2ccc3c(c2)OCC(C)(C)C(=O)N3)c1	.	10	.	.	.
O=C(Nc1nc(-c2ccccn2)cs1)C1=COCCO1	.	106*	.	.	.
NC(=S)NN=Cc1coc2c(ccc3ccccc32)c1=O	4	-4	5	-6	.
CCN(c1cccc(C)c1)C(C(=O)Nc1ccc(OC)cc1)c1cc2c(cc1[N+](=O)[O-])OCO2 (centres undefined)	-1	40*	7	11	8
Nc1nc(-c2ccco2)c(-c2ccco2)s1	.	-2	-2	1	11
CCOC(=O)C1CCN(C(=O)C2CCCN(c3ccc(-c4ccc(C)c(C)c4)nn3)C2)CC1 (centres undefined)	.	-6	.	.	.
CCc1cccc(NC(=O)CNC(=O)N2CC(=O)Nc3ccccc32)c1	7	-14	9	-1	-16
CN1CCN(c2oc(-c3ccccc3)nc2S(=O)(=O)c2ccc(Br)cc2)CC1	9	39*	2	-1	.
O=C(CCl)N(c1ccccc1)c1c[nH]c2ccccc12	.	-12	90*	91	1
Cc1nnc(SCC2=C(C(=O)O)N3C(=O)C(NC(=O)C(C)n4nc(C(F)(F)F)cc4C)C3SC2)s1 (centres undefined)	.	-3	101*	100*	1
CS(=O)(=O)N1CCCCC1C(=O)N(Cc1ccccn1)c1nc2c(F)cccc2s1 (centres undefined)	.	-9	.	.	.
c1ccc(-c2nn3c(-c4ccncc4)nnc3s2)nc1	.	59*	.	.	.
O=C(CSc1nc2scc(-c3ccc(F)cc3)c2c(=O)n1-c1ccccc1)c1ccc(Cl)cc1	.	-10	.	.	.
CN1CCN(c2ccccc2NC(=O)c2ccc(N3CCCC3)c([N+](=O)[O-])c2)CC1	19	27	4	-6	-6
COCC(=O)Oc1c(Sc2ccccc2[N+](=O)[O-])c(C)nn1C(C)(C)C	14	8	7	8	28
CCOc1ccc(Cc2c(Cl)nc(SC)nc2N(C)C)cc1	-2	-22	93*	-7	8
CC(C)C1O/C(=N/C(=O)Nc2ccc(Cl)c(Cl)c2)NC1=O (centres undefined)	8	.	100*	100*	-5
CCC(Oc1ccccc1)C(=O)NC1C(=O)N2C1SC(C)(C)C2C(=O)O (centres undefined)	.	0	.	.	-2
CC(C)COCc1ccc(O)c2ncccc12	13	84*	8	15	8
Cc1ccc(NC(=O)c2ccc(Cl)s2)c(C(=O)c2ccccc2)c1	.	1	.	.	.
Oc1cc2c(cc1C(c1ccc(Cl)c(Cl)c1)N1CCCC1)OCO2 (centres undefined)	4	16	87*	41	6
SMILES	Mtb hypoxia inh	PriA SSB inh	ugtP null kill	Sa RN4220 lethal	CCHF vOTU inh
Cc1nnsc1S(=O)c1ccc(Cl)cc1 (centres undefined)	24	-17	14	5	8
O=S(=O)(CCc1ccccc1)Nc1ccc(N2CCCS2(=O)=O)cc1	.	-9	.	.	.
CN(C)c1ccc(/C=C(\NC(=O)c2ccccc2)C(=O)NN=Cc2ccc(C(=O)O)cc2)cc1	5	-2	0	1	.
CC(=O)Nc1ccc(C(=O)OCC(=O)c2cccc([N+](=O)[O-])c2)cc1	.	5	.	.	-10
O=C(CC12CC3CC(CC(O)(C3)C1)C2)Nc1nc(-c2ccccn2)cs1	.	97*	.	.	.
O=C(NCC1(O)CCOCC1)c1ccc2ncsc2c1	.	0	.	.	.
COc1ccc(OC)c2sc(NNC(=O)c3ccc(S(=O)(=O)N(C)C)cc3)nc12	.	42*	.	.	.
O=c1[nH]nc(-c2ccc([N+](=O)[O-])o2)c(=O)[nH]1	25	-12	17	6	8

Screening results deposited in PubChem BioAssay by several laboratories.
